# An excerpt weighted towards active compounds, which were near 5.2% of everything screened.
# IDH1 R132H inh: human IDH1 R132H inhibition; O75874; IDH1-R132H enzyme, NADPH consumption, diaphorase/resazurin fluorescence; Potency, µM (top dose mostly 76.6 µM), for inactives: at the top dose activity change, negative = inhibition, most hits filed as inhibitors; hit rate 0.093% among 390,000; AID 602179; further: potency means the concentration at half of the fitted maximal effect; nearly all actives have a fitted effect of over 65% in size
#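 IDH1-R132H (0.5 ug/mL) preincubated 30 min with compound, then NADPH (0.016 mM) and alpha-KG (2 mM) added; 80 min at RT, pH 7.5. Remaining NADPH coupled via diaphorase/resazurin to fluorescence (540/590 nm); concentration-response curves normalized to no-enzyme control.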
# PLK1 PBD inh: inhibitors of human PLK1 polo-box domain binding; P53350; Plk1 PBD binding of FITC phosphopeptide, fluorescence polarization; Potency, µM, for inactives: max response, negative = inhibition, hits mostly inhibitors; hit rate 2.8% among 360,000; AID 720504; further: potency means the concentration at half of the fitted maximal effect; series mostly up to about 57 µM; nearly all actives have a fitted effect of over 65% in size
# VDR inh: vitamin D3 receptor (human) inhibition; P11473; VDR-SRC2-3 peptide fluorescence polarization, 2 h; Potency, µM, without a hit: max response, negative = inhibition, actives largely listed as inhibitors; hit rate 0.93% among 400,000; AID 504847; further: potency means the concentration at half of the fitted maximal effect
# Target sequence (P11473 whole entry, looked up): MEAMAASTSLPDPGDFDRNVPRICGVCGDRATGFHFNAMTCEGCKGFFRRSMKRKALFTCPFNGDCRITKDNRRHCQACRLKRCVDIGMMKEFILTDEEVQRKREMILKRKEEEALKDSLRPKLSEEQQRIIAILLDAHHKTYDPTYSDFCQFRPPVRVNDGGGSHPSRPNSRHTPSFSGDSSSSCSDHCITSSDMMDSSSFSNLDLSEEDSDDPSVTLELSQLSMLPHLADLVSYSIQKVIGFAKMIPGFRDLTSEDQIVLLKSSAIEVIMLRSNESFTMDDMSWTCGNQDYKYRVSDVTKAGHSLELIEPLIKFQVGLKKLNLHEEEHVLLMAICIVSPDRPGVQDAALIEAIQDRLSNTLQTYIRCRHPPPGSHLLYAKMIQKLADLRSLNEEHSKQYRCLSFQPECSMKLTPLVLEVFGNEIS
#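 Compounds are added to VDR with labelled SRC2-3 coactivator peptide and held 2 h at room temperature. Inhibition of the VDR–peptide interaction is then read as a change in fluorescence polarization.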
# Sfp inh: Sfp phosphopantetheinyl transferase inhibition. Q9F4F7. Biochemical Sfp PPTase activity, qHTS. Potency, µM, inactives show largest response in the series, negative = inhibition, hits mostly inhibitors. hit rate 3.5% among 310,000;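 further: the enzyme is Sfp with the accession as filed and its product quenches rhodamine fluorescence; potency means the concentration at half of the fitted maximal effect; 0% = enzyme reaction without inhibitor and -100% = no enzyme wells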
#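 Step 1, compound plus 15 nM Sfp-PPTase, 15 min, room temperature. Step 2, add rhodamine-CoA (5 uM) and BHQ-2-YbbR (12.5 uM). Step 3, read 525/598 nm fluorescence at 0 and 30 min.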
# rTrxR1 inhibitor: blocks rat thioredoxin reductase 1. Potency, µM (top dose mostly 114 µM), inactives show at the top dose activity change, negative = inhibition, most hits filed as inhibitors. recombinant rTrxR1, NADPH fluorescence consumption, selenite substrate. O89049. hit rate 1% among 390,000; further: potency means the concentration at half of the fitted maximal effect; nearly all actives have a fitted effect of over 65% in size
#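 Rat TrxR1 (90 nM in the dispensed reagent) was pre-reduced with 400 uM NADPH for 5 min at room temperature, then incubated with compound for 15 min. After 400 uM selenite was added, NADPH fluorescence (Ex 340/Em 450 nm) was followed for 8 min.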
# TrxR1 substrate: is turned over as a substrate by rat TrxR1. O89049. purified TrxR1 substrate turnover, NADPH consumption readout. Potency, µM (highest dose often 114 µM), for the others: at the top dose activity change, negative = substrate turnover. hit rate 0.01% among 390,000; further: potency means the concentration at half of the fitted maximal effect; nearly all actives have a fitted effect of over 50% in size
#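 Rat TrxR1, dispensed at 90 nM, was prereduced with 400 uM NADPH (final) for 5 min at ~22 deg C, then incubated with compound 15 min before 400 uM selenite. A first-read NADPH fluorescence drop versus no-compound background flagged substrates.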
# Sfp inh conf: confirmation of Bacillus subtilis Sfp PPTase inhibitors; Sfp PPTase enzymatic assay, qHTS titration; hit rate 79% among 380; Potency, µM (titrated, usually from 114 µM), inactives show at the top dose activity change, negative = inhibition, most hits filed as inhibitors; shares compounds with Sfp inh;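 further: potency means the concentration at half of the fitted maximal effect; plate controls were uninhibited Sfp reaction for no effect and no enzyme control for full effect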
# Target sequence (Q9F4F7 whole entry, looked up): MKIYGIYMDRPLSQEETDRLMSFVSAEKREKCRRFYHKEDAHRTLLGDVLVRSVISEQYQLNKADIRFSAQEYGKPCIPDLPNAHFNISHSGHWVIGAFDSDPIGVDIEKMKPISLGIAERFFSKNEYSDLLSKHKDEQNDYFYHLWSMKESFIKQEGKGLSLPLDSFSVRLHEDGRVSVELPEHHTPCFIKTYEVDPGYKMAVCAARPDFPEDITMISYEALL
# Sfp gel assay: Blocks Sfp PPTase activity, gel read-out | shares compounds with Sfp inh | purified Sfp, gel-based phosphopantetheinylation read-out | Potency, µM, most hits filed as inhibitors | hit rate 20% among 210;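 active means potency below 100 µM; inconclusive means dose-dependent response but potency above 100 µM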;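 further: band intensities scaled against SCH202676 control wells before curve fitting; potency is an IC50 for inhibitors of Sfp transfer activity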
# * hit, by the source's call; i = inactive; ? = inconclusive; / = no result given; [ ] = dose if it differs, or a comment. Unless noted, the call rests on the fitted dose curve; in most records, active means well fitted curve in the direction sought with a large enough effect; inconclusive means small, poorly fitted or top-dose-only effect, or another doubt; inactive means no such curve, though single readings can be large; an effect the other way counts as inactive or inconclusive. Unless noted, on the % scale 0 is the no-effect control and ±100 the full control effect.
SMILES,IDH1 R132H inh,PLK1 PBD inh,VDR inh,Sfp inh,rTrxR1 inhibitor,TrxR1 substrate,Sfp inh conf,others
O=C1CSC(=S)N1/N=C/c1cccnc1,-3%,?,-11%,?,?,1%[57.1 µM],/,
CN(C)/C=C1\C(=O)Nc2ccccc21,1%,-2%,-3%,10%,-14%,-12%,/,
CCN(CC)c1ccc(/C=N/NC(=O)C(O)(c2ccccc2)c2ccccc2)o1,/,/,/,7.1µM*,/,/,12µM*,
CN(Cc1c(F)cccc1Cl)C(=O)CCc1c[nH]c2ccccc12,4%,1%,7%,12%,14%,0%,/,
Nc1nc(=S)c2ncn(C3CCCCC3)c2[nH]1,-1%,-20%,8%,/,-4%[2.29 µM],1%[2.29 µM],/,
Cc1ccc(Cn2c(=S)[nH]c3ccc(N4CCOCC4)cc3c2=O)o1,6%,21µM*,18µM*,2.5µM*,4.5µM*,5%,2.6µM*,
CCOc1ccccc1NC(=O)C(C)Sc1nc(-c2ccccc2)c(C#N)c(=O)[nH]1 (stereo not drawn),-15%,/,-2%,/,16%,-2%,/,
CC(C)N(C1=N/C(=C\c2ccco2)C(=O)N1c1ccccc1)C(C)C,9%,-7%,-10%,-9%,-34%,-7%,/,
O=C(CSc1nncn1-c1ccccc1)Nc1ccc(N2CCOCC2)cc1,3%,2.7µM*,?,6%,-16%,-8%,/,
Cc1ccc(NC(=S)N2CCC(c3ccc(C)cc3)C2)cc1 (stereo not drawn),-2%,21µM*,?,32µM*,13%,5%,37µM*,Sfp gel assay=?
Cc1c(Cl)cccc1NC(=O)Cn1cnc2nc3c(cc2c1=O)CCCC3,-9%,/,4%,/,8%[57.1 µM],5%[57.1 µM],/,
CCOC(=O)c1c(NC(=O)c2cc(-c3cccc(O)c3)on2)sc(C(C)=O)c1C,5%,-11%,-9%,-4%,29%,8%,/,
Nc1nnc2c(n1)CCCC2,4%,-4%,18%,45µM*,?,7%,53µM*,Sfp gel assay=6.2µM*
O=C(OCc1ccccc1)c1cccnc1,/,/,-4%,32µM*,/,/,37µM*,Sfp gel assay=?
CCOc1ccccc1CNc1ccc(O)cc1,19%,?,40µM*,10µM*,?,-7%,11µM*,Sfp gel assay=i
O=c1c2c3nc4ccccc4nc3n(Cc3ccccc3)c2ncn1Cc1ccco1,4%,-27%,-13%,2.8µM*,18µM*,25%,5.9µM*,
CCCc1cc(=O)[nH]c(SCC(=O)Nc2cc(S(=O)(=O)N3CCCCC3)ccc2Cl)n1,2%,-4%,-1%,/,-13%,-9%,/,
O=C(Nc1nnc(COc2ccc(Cl)cc2)s1)c1cccs1,1%,2.7µM*,-14%,14µM*,?,-17%,24µM*,
c1cn2cc(CSC3CCCCC3)nc2s1,5%,-28%,4%,3.2µM*,0%,2%,0%,Sfp gel assay=i
Cc1ccc(Nc2cc(C)nc(NCc3ccccc3)n2)cc1,13%,3%,1%,13µM*,15%[57.1 µM],-16%[57.1 µM],30µM*,Sfp gel assay=i
Clc1cccc(Cl)c1C1Nc2cccc3cccc(c23)N1,0%,-7%,13%,?,-4%,-7%,/,
CC(=O)N1CCc2cc(Br)cc(S(=O)(=O)CCC(=O)N3CCN(c4cccc(C)c4C)CC3)c21,-2%,/,-7%,/,10%[2.29 µM],11%[2.29 µM],/,
c1ccc(CSc2nnc(-c3ccco3)n2Cc2ccco2)cc1,1%,-3%,3%,4µM*,1%,7%,33µM*,
Cc1sc2nc(CSc3nc4ccccc4s3)[nH]c(=O)c2c1C,/,/,/,0%,/,/,/,
CN(C)S(=O)(=O)c1ccc(NC(=O)CCNC(=O)c2ccco2)cc1,0%,1%,13%,13%,6%,4%,/,
SMILES,IDH1 R132H inh,PLK1 PBD inh,VDR inh,Sfp inh,rTrxR1 inhibitor,TrxR1 substrate,Sfp inh conf,others
CCc1c(C)nc2cc(-c3ccc(OC)c(OC)c3)nn2c1N1CCCC1,4%,-7%,-3%,6.3µM*,11%,5%,?,
CC(C)(C)c1ccc(C(=O)CCCN2CCC(OC(c3ccccc3)c3ccccc3)CC2)cc1,/,/,2%,50µM*,?,-10%[57.1 µM],47µM*,Sfp gel assay=i
CCc1c(C)nc2cc(-c3cc(OC)cc(OC)c3)nn2c1N1CCCC1,4%,-6%,14%,16µM*,24%,9%,47µM*,
Cc1c(CCC(=O)O)c(=O)oc2cc3occ(-c4ccc(Cl)cc4)c3cc12,-10%,?,-29%,?,1%[57.1 µM],5%[57.1 µM],/,
Cc1ccccc1NC(=O)CSc1nnc(-c2ccco2)c(-c2ccco2)n1,-6%,27µM*,?,10µM*,2.5µM*,0%,6.6µM*,
O=C(CN1C(=O)CC(c2ccco2)Sc2ccccc21)Nc1ccccc1F (stereo not drawn),15%,-22%,79µM*,16µM*,25µM*,2%,21µM*,
Cc1cc2ccccc2n1CCNC(=O)c1ccc(Br)o1,3%,-25%,79µM*,13µM*,10µM*,13%[57.1 µM],24µM*,
O=C(NCc1ccccc1)NCc1cccs1,10%,1%,8%,15%,19%[57.1 µM],3%[57.1 µM],/,
NC(=S)NN=Cc1c[nH]c2nccnc12,20%,0%,/,/,/,/,/,
COc1ccccc1/C=C/C=N/NC(=O)c1ccncc1,5%,-9%,7%,-5%,-7%,-11%,/,
O=c1/c(=C/c2ccccn2)sc2nc3ccccc3n12,0%,-14%,-12%,-4%,2%,-7%,/,
CCOc1cc(CNc2ccc(N(C)C)cc2)cc(Br)c1OCC(=O)NC(C)(C)C,10%,-7%,?,3.5µM*,?,-13%,?,Sfp gel assay=?
COc1ccc(Br)cc1CNc1ccc(O)cc1,21%,30µM*,25µM*,20µM*,?,-7%,?,Sfp gel assay=?
Cc1c(C(=O)Nc2nc3ccccc3[nH]2)oc2ccccc12,7%,3%,5%,?,2%,-3%,/,
CC(C)n1c(SCC(=O)c2ccc(F)cc2)nc2c(sc3ccccc32)c1=O,?,/,-5%,/,12%[57.1 µM],0%[57.1 µM],/,

# Assay outcomes from PubChem BioAssay.
